Screening results from PubChem.
IL-1B inflam inh = inflammasome signaling inhibition, IL-1 beta readout | THP-1 LPS/ATP IL-1B secretion, AlphaLISA, 16 h; hits give low values | activity change, % at 57.5 µM | hit rate 4.7% among 360,000; in the data active means activity change below about -50%; inconclusive means mostly about -30% to -49%; further: on the % scale 0 is the no-effect control and ±100 the full control effect
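THP-1 cells pretreated 1 hr with compounds (up to 57.5 uM final), then stimulated with LPS (250 ng/mL final) plus ATP (1.25 mM final); secreted IL-1B measured by AlphaLISA after 16 hr, decreased signal indicating inhibition.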
DRD3 antagonist = blocks the human D3 dopamine receptor | D3R cells, DiscoveRx beta-arrestin luminescence, antagonist mode; hits give low values | max response, negative = inhibition, % | P35462 | hit rate 2.5% among 360,000 | AID 652054; in the data active means max response below about -50%; inconclusive means no clear call, values can overlap the other calls; further: on the % scale 0 is the no-effect control and ±100 the full control effect
Target sequence (P35462 whole entry, looked up): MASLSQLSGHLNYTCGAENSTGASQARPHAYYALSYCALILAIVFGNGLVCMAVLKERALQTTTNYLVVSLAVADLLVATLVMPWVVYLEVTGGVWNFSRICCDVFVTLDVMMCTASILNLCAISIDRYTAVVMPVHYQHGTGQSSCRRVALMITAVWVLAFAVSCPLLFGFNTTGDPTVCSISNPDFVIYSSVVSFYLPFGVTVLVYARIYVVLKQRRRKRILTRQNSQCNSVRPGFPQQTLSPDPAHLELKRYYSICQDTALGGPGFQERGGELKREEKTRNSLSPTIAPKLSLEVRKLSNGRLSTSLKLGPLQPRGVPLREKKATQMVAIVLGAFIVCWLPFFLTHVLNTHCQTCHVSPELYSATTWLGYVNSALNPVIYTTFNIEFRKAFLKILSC
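Cells plated overnight at 1500 cells/well, then exposed to library compounds with dopamine controls for 90 minutes at 37 degrees C. DiscoveRx reagent added for 30–60 minutes at room temperature; luminescence read, quantitative HTS format.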
ClpP mod = qHTS Assay for Activators of ClpP. ATP-dependent Clp protease proteolytic subunit (Bacillus subtilis (strain 168)), P80244. hit rate 1.9% among 340,000. Potency, µM (titrated, usually from 57.5 µM), inactives show top-dose activity change, negative = active. purified B. subtilis ClpP, FRET peptide cleavage, 20 min. AID 651965, 2013; active means well fitted falling curve with a large enough effect; inconclusive means small, poorly fitted or top-dose-only effect; inactive means no such curve, though single readings can be large or run the other way; further: potency means the concentration at half of the fitted maximal effect; the source files actives as falling curves though it sought activators and does not explain the sign; nearly all actives have a fitted effect of over 65% in size
Target sequence (P80244 whole entry, looked up): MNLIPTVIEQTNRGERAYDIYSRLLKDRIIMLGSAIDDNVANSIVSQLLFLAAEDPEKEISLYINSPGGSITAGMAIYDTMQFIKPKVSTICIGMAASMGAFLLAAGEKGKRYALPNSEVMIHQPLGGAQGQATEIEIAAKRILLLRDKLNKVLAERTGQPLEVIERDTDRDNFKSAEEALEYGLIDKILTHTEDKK
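Purified B. subtilis ClpP, 10 microg/mL final in Tris/HCl pH8 with KCl, BSA, glycerol and Tween-20, cleaved an Abz/nitrotyrosine-quenched decapeptide. Fluorescence (ex 320, em 430) was read at 0 and 20 min at room temperature. Delta was normalized to 5.8 microM ADEP and DMSO/no-enzyme controls.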
DT40 TDP1 CPT = DT40-hTDP1 cell growth loss with CPT | chicken DT40 Tdp1-/-;hTDP1 cells + 20 nM CPT, ATP luminescence, 48 h | Potency, µM (doses to about 46.2 µM), inactives show at the top dose activity change, negative = growth inhibition, usual class: inhibitors | hit rate 12% among 420,000; further: potency means the concentration at half of the fitted maximal effect; on the % scale 0 is the no-effect control and ±100 the full control effect; nearly all actives have a fitted effect of over 55% in size
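Cell growth measured by CellTiter-Glo luminescence after a minimum 48 h, 37 C compound exposure with 20 nM CPT in Tdp1-knockout DT40 cells stably expressing hTDP1, seeded 400/well; qHTS titration format.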
DT40 TDP1 no CPT = qHTS for Inhibitors of human tyrosyl-DNA phosphodiesterase 1 (TDP1): qHTS in cells in absence of CPT. DT40 Tdp1-/- hTDP1 cells, no CPT, ATP luminescence, 48 h. Potency, µM (series often up to 46.2 µM), without a hit: top-dose activity change, negative = growth inhibition, usual class: inhibitors. hit rate 15% among 420,000; further: potency means the concentration at half of the fitted maximal effect; on the % scale 0 is the no-effect control and ±100 the full control effect; nearly all actives have a fitted effect of over 55% in size
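Growth of hTDP1-complemented DT40 Tdp1-knockout cells is measured by ATP luminescence after at least 48 hr compound exposure at 37 °C, with DMSO substituting for the 20 nM CPT used in the parallel screen.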
DRD3 agonist = activates the human D3 dopamine receptor; P35462; D3R DiscoveRx beta-arrestin cells, luminescence, 90 min; max activation, %; hit rate 0.58% among 410,000; AID 652048; in the data active means max activation above about 30%; further: 0% is about no effect
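Cells at 1500/well, incubated overnight, then treated with pinned compounds (dopamine as control) for 90 min at 37 degrees C. DiscoveRx reagent added for 30 - 60 minutes at room temperature; luminescence read.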
Numbers without * were called inactive. Most compounds without a hit are left out; they make up all but 21% or so of the library. Unless noted, the call rests on the fitted dose curve; in most records, active means well fitted inhibition curve with a large enough effect; inconclusive means small, poorly fitted or top-dose-only effect; inactive means flat fitted curve, though single readings scatter.

`CCOCCc1nn2c(=O)cc(COC(=O)COc3ccccc3Cl)nc2s1` gave ClpP mod -1%, DT40 TDP1 CPT -6%, DT40 TDP1 no CPT 0% and DRD3 agonist 9.
For CCOc1ccc(NC(=O)C2CSC(c3ccncc3)=N2)cc1 (stereo unspecified) the results were IL-1B inflam inh -11, DRD3 antagonist 0, ClpP mod -4%, DT40 TDP1 CPT 23µM*, DT40 TDP1 no CPT inconclusive and DRD3 agonist -6.
For CC1(C)C2CCC(C2)C1(C)NC(=O)CNC1CCCCC1 (stereo unspecified) the results were IL-1B inflam inh inconclusive, DRD3 antagonist -17, ClpP mod -1%, DT40 TDP1 CPT inconclusive, DT40 TDP1 no CPT 10µM* and DRD3 agonist -8.
Screening COc1ccc(OC(F)(F)F)cc1CC1(C)C(=O)Nc2ccc(-c3ccsc3)cc21 (stereo unspecified) returned IL-1B inflam inh -7, DRD3 antagonist -17, ClpP mod -1%, DT40 TDP1 CPT inconclusive, DT40 TDP1 no CPT inconclusive and DRD3 agonist 9.
Screening CCOC(=O)c1c(-c2ccc3ccccc3c2)csc1NC(=O)CCCC(=O)O returned IL-1B inflam inh 16, DRD3 antagonist 29, ClpP mod -6%, DT40 TDP1 CPT -17%, DT40 TDP1 no CPT inconclusive and DRD3 agonist 6.
For COc1ccc(N2CCN(C(=O)c3ccc(COc4ccc5c(C)cc(=O)oc5c4)cc3)CC2)cc1 the results were IL-1B inflam inh -20, DRD3 antagonist 3, DT40 TDP1 CPT inconclusive, DT40 TDP1 no CPT 16µM* and DRD3 agonist 10.
`c1ccc(CC[C@@H]2CC[C@@H](CCc3ccccc3)N2)cc1` gave IL-1B inflam inh -2, DRD3 antagonist -88*, ClpP mod 1%, DT40 TDP1 CPT 12µM*, DT40 TDP1 no CPT 18µM* and DRD3 agonist -14.
`Cc1ccc(NC(=S)NC(=O)c2ccc(F)cc2)cc1S(=O)(=O)Nc1cccc(Cl)c1` gave IL-1B inflam inh inconclusive, DRD3 antagonist -60*, ClpP mod -2%, DT40 TDP1 CPT 5.2µM*, DT40 TDP1 no CPT 5.8µM* and DRD3 agonist -19.
Cn1c(-c2ccc(F)cc2)cnc1NCc1ccc(C#N)cc1 was read as IL-1B inflam inh -15, DRD3 antagonist -73*, ClpP mod -7%, DT40 TDP1 CPT inconclusive, DT40 TDP1 no CPT 16µM* and DRD3 agonist -1.
Cc1ccc(S(=O)(=O)Nc2nc3ccccc3nc2Nc2cccc(S(=O)(=O)N3CCCC3)c2)cc1 was read as IL-1B inflam inh 33, DRD3 antagonist 46, ClpP mod 4%, DT40 TDP1 CPT inconclusive, DT40 TDP1 no CPT inconclusive and DRD3 agonist 32*.
Screening CCc1nnc(NC(=O)C2CCCN(C(=O)c3ccc(Cl)cc3)C2)s1 (stereo unspecified) returned IL-1B inflam inh -3, DRD3 antagonist inconclusive, ClpP mod -1%, DT40 TDP1 CPT inconclusive, DT40 TDP1 no CPT inconclusive and DRD3 agonist -6.
CCN1CCN(c2c(S(=O)(=O)c3ccc(Cl)cc3)cnc3ccccc23)CC1 was read as ClpP mod 0%, DT40 TDP1 CPT 13µM*, DT40 TDP1 no CPT inconclusive and DRD3 agonist -16.
For CCOc1ccc2cc(S(=O)(=O)N3CCCCC3)ccc2c1 the results were IL-1B inflam inh 8, DRD3 antagonist -16, DT40 TDP1 CPT 29µM*, DT40 TDP1 no CPT inconclusive and DRD3 agonist -2.
Screening CN(C)CC(C)(C)CNS(=O)(=O)c1ccc(Cl)s1 returned IL-1B inflam inh -4, DRD3 antagonist -23, DT40 TDP1 CPT -1%, DT40 TDP1 no CPT -5% and DRD3 agonist 5.
C[C@]12C(=O)N(c3ccc(F)cc3)C(=O)N1[C@H]1c3ccccc3OC[C@@H]1[C@H]2c1ccccc1 was read as IL-1B inflam inh 24, DRD3 antagonist -6, ClpP mod 2%, DT40 TDP1 CPT -28%, DT40 TDP1 no CPT inconclusive and DRD3 agonist -7.
COc1ccc2c(=O)cc(-c3ccncc3)oc2c1OC was read as IL-1B inflam inh -96*, DRD3 antagonist inconclusive, DT40 TDP1 CPT inconclusive, DT40 TDP1 no CPT inconclusive and DRD3 agonist 0.
`COc1ccc(CNCCCSc2nnnn2C)c(OC)c1` gave ClpP mod -2%, DT40 TDP1 CPT -4%, DT40 TDP1 no CPT -23% and DRD3 agonist -12.
Screening COc1ccc(NC(=O)CN(C)C(=O)c2cn(-c3ccccc3)nc2-c2ccc(Cl)cc2)cc1 returned IL-1B inflam inh -60*, DRD3 antagonist 0, ClpP mod -26%, DT40 TDP1 CPT inconclusive, DT40 TDP1 no CPT 15µM* and DRD3 agonist -6.
`Cc1nn(C)c2c1c(-c1ccccc1)cc(=O)n2Cc1ccccc1Cl` gave ClpP mod 28µM*, DT40 TDP1 CPT inconclusive, DT40 TDP1 no CPT inconclusive and DRD3 agonist 6.
For CCc1noc(C)c1C(=O)N1CCN(S(=O)(=O)c2c(C)cc(C)cc2C)CC1 the results were IL-1B inflam inh 40, DRD3 antagonist 16, ClpP mod -2%, DT40 TDP1 CPT inconclusive, DT40 TDP1 no CPT -26% and DRD3 agonist -10.
Screening Cc1ccccc1C(=O)Nc1cc(NC(=O)c2ccccc2C)cc(C(=O)O)c1 returned IL-1B inflam inh -20, DRD3 antagonist -3, ClpP mod 0%, DT40 TDP1 CPT -13%, DT40 TDP1 no CPT 2% and DRD3 agonist -1.
Screening O=C(C1CC1)N1c2ccccc2Sc2ccccc21 returned IL-1B inflam inh -27, DRD3 antagonist inconclusive, DT40 TDP1 CPT inconclusive, DT40 TDP1 no CPT inconclusive and DRD3 agonist -10.
COC(=O)[C@H](C)NC(=O)c1cc2c(cn1)[nH]c1ccccc12 was read as IL-1B inflam inh -85*, DRD3 antagonist 0, DT40 TDP1 CPT 18µM*, DT40 TDP1 no CPT 18µM* and DRD3 agonist -7.
`O=C(O)Cc1csc(-c2ccccc2)n1` gave IL-1B inflam inh 35, DRD3 antagonist -25, DT40 TDP1 CPT -8%, DT40 TDP1 no CPT -8% and DRD3 agonist -13.
`O=C(O)c1ccc(-n2nnnc2SCc2ccccc2Br)cc1` gave IL-1B inflam inh 30, DRD3 antagonist 11, ClpP mod 0%, DT40 TDP1 CPT 5%, DT40 TDP1 no CPT 6% and DRD3 agonist 1.
